This is a sample that favours compounds with a hit; in the whole collection about 12% have one here.
AMA1 RON2 block = inhibitors of Plasmodium falciparum AMA1-RON2 interaction; AlphaScreen AMA1-biotinylated RON2 peptide binding; Potency, µM (highest dose often 58.2 µM), without a hit: at the highest dose activity change, negative = inhibition, most hits filed as inhibitors; actives 0.2% (n = 360,000);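 note: 0% = vehicle wells and -100% = peptide control; nearly all actives have a fitted effect of over 45% in size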
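AMA1 (3D7) with his tag at 25 nM final met compounds first, then biotinylated RON2 peptide at 25 nM; detection used donor plus acceptor beads, 10 µg/mL apiece, read by AlphaScreen after 30 min at room temperature.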
Pf growth 96h = inhibits malaria parasite growth, 96 h | P. falciparum luciferase reporter growth, 96 h | Potency, µM (titrated, usually from 28.7 µM), inactives show at the highest dose activity change, negative = inhibition, actives largely listed as inhibitors | actives 6.9% (n = 320,000); note: % is set by controls: 0 for no effect and ±100 for the full control effect
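Parasite growth measured via integrated firefly luciferase reporter in P. falciparum. Infected erythrocytes at 2% hematocrit, 0.05% parasitemia final were treated 96 hours at 37 C under 5% CO2, and luminescence was read.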
HCV inh = inhibitors of hepatitis C virus infection; Huh7.5.1 HCVcc-Cre infection, luciferase reporter, 44 h; Potency, µM (titrated, usually from 41.8 µM), inactives show at the top dose activity change, negative = inhibition, actives largely listed as inhibitors; actives 3.4% (n = 340,000); note: % is set by controls: 0 for no effect and ±100 for the full control effect
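HCVcc-Cre virus at an moi near 0.5 was added right after compound to cells cultured 4 h from seeding (1,000 cells/well). Luciferase activity was determined 44 h later, 15 min after substrate addition at RT.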
NS1 inh = blocks influenza NS1 protein function. Potency, µM (titrated, usually from 46.1 µM), without a hit: at the highest dose activity, positive = more growth. actives 0.4% (n = 270,000). AID 2326; calls by dose curve; note: actives are rising curves; nearly all actives have a fitted effect of over 50% in size
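S. cerevisiae expressing influenza A NS1, grown in glucose, washed, then diluted 1:100 into pH 6.0 -URA galactose medium with 23 nl compound. Growth recovery read as OD600; NS1-free strain serves as control.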
Pf growth 48h = inhibits P. falciparum growth in the first generation, 48 h. P. falciparum luciferase growth in erythrocytes, 48 h. Potency, µM (doses to about 28.7 µM), for the others: top-dose activity change, negative = inhibition, hits mostly inhibitors. actives 5.9% (n = 310,000). AID 504832; note: % is set by controls: 0 for no effect and ±100 for the full control effect
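A one-generation exposure of luciferase-tagged malaria parasites in RPMI 1640/Albumax erythrocyte culture, 37 C and 5% CO2. Inhibition is inferred from decreased luminescence after adding detection reagent.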
SARS PLpro yeast = inhibitors of SARS-CoV papain-like protease in yeast; S. cerevisiae expressing SARS-CoV PLpro, growth rescue; Potency, µM (doses to about 32.9 µM), inactives show at the top dose activity, positive = growth rescue, usual class: activators; actives 0.19% (n = 330,000); AID 485353; calls by dose curve; note: 0% is about no effect; nearly all actives have a fitted effect of over 55% in size
An asterisk follows results filed as active; u = inconclusive; x = no result shown; [ ] = dose if it differs, or a comment. Unless noted, calls come from the whole dose curve; as a rule, active = well fitted curve in the direction sought with a large enough effect; inconclusive = small, poorly fitted or top-dose-only effect, or another doubt; inactive = no such curve, though single readings can be large; an effect the other way counts as inactive or inconclusive. Potency is the fitted concentration of half-maximal effect.

SMILES | AMA1 RON2 block | Pf growth 96h | HCV inh | NS1 inh | Pf growth 48h | SARS PLpro yeast
CCCOC(=O)C1=C(C)NC2=C(C(=O)C(C(=O)OC)C(C)C2)C1c1ccc(N(CC)CC)cc1 (stereo unspecified) | u | u | 10µM* | -20% | u | 10%
Cc1nnc(SC(C)C#N)n1-c1ccccc1 (stereo unspecified) | -8% | 6% | -5% | 5% | -3% | 0%
CCCCN1C(=O)C(=O)N(CC(=O)c2ccc3c(c2)CCCC3)C1=O | 4% | 22% | -8% | x | 14% | 8%
C[C@H](NC(=O)c1[nH]cnc1C(=O)Nc1ccon1)c1ccccc1 | 132% | u | 1.4µM* | x | -22% | 3%
O=C1NC2(CCCCO2)CO1 (stereo unspecified) | 8% | 53% | 6% | 9% | 35% | 5%
CN(C(=O)c1ccc(NC(=O)Cc2cccc(NC(=O)C3CCCN(C(=O)C4CCCC4)C3)c2)cc1)C1CCCC1 (stereo unspecified) | -4% | 3.7µM* | -12% | x | 12µM* | 1%
COc1ccc(-n2nnc3c(SCC(=O)NCC4CCCO4)ncnc32)cc1 (stereo unspecified) | 0% | 0% | -5% | 4% | u | -2%
c1ccc(Nc2nnc(SCc3cccc4ccccc34)s2)cc1 | -1% | 8.3µM* | u | -1% | x | -6%
O=C(Nc1ccccc1F)c1ccc([N+](=O)[O-])s1 | -19% | 4.1µM* | u | x | 10µM* | -10%
Cc1ccc(CNCCCn2cnc3c(OCc4ccccc4)ncnc32)o1 | 0% | x | -8%[8.37 µM] | x | x | x
c1ccc2c(c1)OCC(c1csc3ncnc(N4CCOCC4)c13)O2 (stereo unspecified) | -5% | x | -12% | 16% | -27% | 3%
Cc1cc(Cl)cc(C)c1OCCOCCNCc1ccccc1 | -6% | 15µM* | u | -49% | u | 1%
CC(C)n1ncc2c(C(=O)Nc3cccc(C#N)c3)cc(C3CC3)nc21 | -2% | 5.2µM* | 11µM* | x | 6.6µM* | 7%
O=C(NCC(c1ccco1)N1CCCCC1)c1ccc(S(=O)(=O)Nc2ccccc2)cc1 (stereo unspecified) | 2% | u | u | x | -20% | -2%
CC(C)(C)C(=O)N1CCN(C(=O)c2ccco2)CC1 | -5% | u | 26% | 1% | 14% | -7%
COC(=O)c1c(N)n(Cc2ccc(OC)cc2)c2nc3ccccc3nc12 | 40% | 7%[5.75 µM] | u | -52% | u | -4%
Cc1ccn2cc(-c3ccc(NS(=O)(=O)c4ccccc4)cc3)nc2c1 | -12% | -14% | 11µM* | 3% | 13µM* | 17%
COCCNC(=O)C(=O)NCC1OCCCN1S(=O)(=O)c1cccs1 (stereo unspecified) | 7% | 39% | 13% | 14% | 14% | -15%
O=c1c2cc(Cl)ccc2[nH]c(=S)n1Cc1cccs1 | 36% | 13µM* | u | 12% | 13% | 10%
O=C(NCC1CCCO1)C1C2C=CC3(CN(Cc4cccs4)C(=O)C13)O2 (stereo unspecified) | 0% | 4.7µM* | 15% | -1% | 7% | 1%
Cc1ccc(S(=O)(=O)N2CCC(C(=O)Nc3cc(C(F)(F)F)ccc3N3CCOCC3)CC2)cc1C | 10% | 9.3µM* | u | x | u | -5%
CCc1ccc(C(C)NC(=S)NCc2ccc(F)cc2)cc1 (stereo unspecified) | 24% | 15µM* | u | 19% | 13µM* | 11%
COc1ccccc1NC(=O)c1cc2cc(Br)ccc2cc1O | 6% | u | 11µM* | -61% | 2.9µM* | -20%
Cc1c(N2CCCC2)cc2c(c1NC(=O)c1ccccc1Cl)C(C)(C)CC2(C)C | -17% | u | 25µM* | -9% | u | -4%
CCc1cc(SC#N)cc(C)c1NC(=O)CCl | -8% | u | u | -24% | 13µM* | -18%
SMILES | AMA1 RON2 block | Pf growth 96h | HCV inh | NS1 inh | Pf growth 48h | SARS PLpro yeast
CCc1nc2ccc(C(=O)N3CCN(C(=O)c4ccco4)CC3)cn2c1N(C)Cc1nccn1C | 16% | x | x | x | x | x
c1cncc(-c2csc(-c3cccnc3)n2)c1 | -3% | 18% | -16% | -2% | 30% | 1%
CCOc1ccc(CCNC(=O)c2cccc(C#N)c2)cc1OCC | 0% | u | u | x | 10µM* | 1%
COc1ccccc1N=CC1=C(O)CC(c2ccccc2)CC1=O (stereo unspecified) | 12% | 13µM* | -7% | 1% | 13% | -12%
O=C(NCc1cccc2[nH]ccc12)C1CCC(=O)N(CCc2ccccc2)C1 (stereo unspecified) | -6% | u | 10% | 7% | -15% | 1%
O=C(NN=C1CCCC1)c1ccc(O)cc1O | 15% | 13µM* | 4% | 21% | -10% | -4%
COCCn1c(=NC(=O)c2ccc(S(=O)(=O)N3CCc4ccccc4C3)cc2)sc2cc(OC)ccc21 | -7% | 5.2µM* | 13µM* | 16% | u | 3%
CC(C)CN(C(=O)CSc1nn(-c2ccc(Cl)cc2)c(=S)s1)C1CCS(=O)(=O)C1 (stereo unspecified) | 35%[11.6 µM] | u | -10% | u | 8.3µM* | u
CCCCn1c(Cn2nc(C(=O)O)c3ccccc3c2=O)nc2cc(S(N)(=O)=O)ccc21 | 8% | 28% | -5% | -22% | 39% | -1%
O=S(=O)(Nc1ccc(Cl)c(Cl)c1)N1CCOCC1 | 13% | 4.7µM* | 24% | -9% | 7% | -1%
O=C(Cc1ccccc1[N+](=O)[O-])c1ccc2c(c1)OCO2 | 0% | x | 5% | x | x | x
COc1nc(NC(C)(C)C)nc(Oc2ccc(=O)n(C)n2)n1 | -2% | 12µM* | 20% | 5% | x | -8%
CC(C)C(=O)N1CCC(CN=Cc2c(O)n(C3CCCCC3)c(=O)n(C3CCCCC3)c2=O)CC1 | -20% | -19% | u | x | 1.5µM* | -9%
CC(=O)N1CCCN(Cc2cn(-c3ccc(C)cc3)nc2-c2cccc(C)c2)CC1 | -2% | u | -16% | 2% | 9.3µM* | 0%
c1ccc(CN2CCN(c3nc(-c4ccccc4)nc(-n4ccnc4)n3)CC2)cc1 | u | -9% | 11µM* | -111% | 3.7µM* | -20%
CCCCn1c(SCC(=O)Nc2cc(C(F)(F)F)cc(C(F)(F)F)c2)nnc1C(CC)N(C)C (stereo unspecified) | -29% | u | u | -9% | u | 14%
CCOc1ccc(S(=O)(=O)NCCCn2ccnc2)cc1 | 0% | 45% | -9% | 7% | -1% | 0%
CCCCOC(=O)C1[C@H]2C(=O)N(Cc3cccs3)C[C@]23C=C[C@H]1O3 (stereo partly specified) | -2% | 5.2µM* | -29% | 9% | x | 0%
